This passage reports growth results from PubChem BioAssay (NCI).

The panel holds about 83,000 compounds, 20% with a hit somewhere; the sample as a whole holds those more often.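 96-well plates, one dose, 48 hours. Percent growth reported; active if below 10.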 Unmarked numbers belong to inactive results. The source made the active and inactive calls.

This assay deals with BT-549 breast. Briefly: NCI-60 one-dose screen, 48 h (100 = growth as untreated, 0 = no growth, -100 = all killed). To be noted: 10 µM unless noted.
On to `COc1ccc2c(c1)C(=O)/C(=C/c1cccc(OCC(=O)c3ccccc3)c1)CC2`, for which the growth is 39.2%.

Turning to `NC(=Nc1ccccc1)SCCCCSC(N)=Nc1ccccc1`, the growth was 86.4%.

`CC/C(=C\c1ccc(N(C)C)cc1)c1ccncc1`: the growth was 65.8%.

As for `CCOC(=O)c1cc(-c2cccnc2)nc2c(Cl)cc(Cl)cc12`, the growth is 109%.

`Clc1ccc(-n2cnc3c(Cl)ncnc32)cc1Cl`: the growth was 90.3%.

For `O=C(CSCC(=O)N/N=C/c1ccccc1O)N/N=C\c1ccccc1O`, the growth is 1.06% (active).

`COc1ccc(C(=O)COc2cccc(/C=C3\Oc4ccc5ccccc5c4C3=O)c2)cc1`: the growth is -96.9% (active).

`CC(=O)NC1(C(=O)O)CCCC1`: the growth was 118%.

Turning to `CCOC(=O)C1=NN(c2ccc(Cl)cc2)C2C3N(c4ccc(Cl)cc4)N=C(C(=O)OCC)N3c3ccccc3N12` (stereo not drawn), the growth was 123%.

Consider `COc1ccc(/C=C2\NC(=S)NC2=O)cc1`, for which the growth is 105%.

Consider `O=C(/C=C/c1ccccc1)CC(c1ccccc1)N1CCOCC1` (stereo not drawn), for which the growth is -79.4% (active).

Turning to `CCn1c2ccccc2c2ccc(C(C)=O)cc21`, the growth is 96.9%.

Regarding `Cc1ccc(C=C2C(Cl)=C(Cl)C(Cl)=C2Cl)cc1`, the growth was -31.3% (active).

`Cc1ccccc1NC(=O)c1cc2ccccc2cc1O`: the growth is -0.275% (active).

On to `c1ccc(-n2nnnc2-c2cccc3ccccc23)cc1`, for which the growth is 29.5%.

For `Nc1ccccc1-c1ccc([N+](=O)[O-])cc1`, the growth was -33.9% (active).

Regarding `c1cnc2ccc3ncccc3c2c1`, the growth is 108%.

On to `CC(=O)n1c2ccccc2c2ccccc21`, for which the growth was 119%.

As to `CC1=CC(=O)C(C(C)=Nc2ccccc2Cl)C(=O)O1` (stereo not drawn), the growth is 121%.

On to `COc1c(O)cc2oc3cc(O)c(CC=C(C)C)c(O)c3c(=O)c2c1C/C=C(\C)CCC=C(C)C`, for which the growth is 99.3%.

`CCOC(=O)c1ccccc1OC(=O)NNc1ccccc1`: the growth was 48.3%.

For the compound `O=C(/C=C/c1cc2ccccc2[nH]c1=O)c1ccc(O)cc1`, the growth was 28%.

Consider `COc1cc(/C=C2\COc3ccc(O)cc3C2=O)cc(OC)c1`, for which the growth was 66.1%.

As for `COc1cccc(CCC2C(=O)CCCC2=O)c1`, the growth is 109%.

Consider `CSc1ncc2ncn(C3OC(CO)C(O)C3O)c2n1` (stereo not drawn), for which the growth is 118%.

In the case of `CN(C)CCCN1c2nc3ccccc3cc2Sc2cc3ccccc3nc21`, the growth is -100% (active).

For `Cc1c(C)c(N2C(=O)C=CC2=O)c(C)c(C)c1N1C(=O)C=CC1=O`, the growth is 110%.

`CC12CCC3C(CCC4CC(=O)/C(=C\O)CC43C)C1CCC(=O)O2` (stereo not drawn): the growth is 112%.

As for `CC(C)C/C(=N\NC(=O)c1ccncc1)c1cc(Cl)ccc1O`, the growth is -1.24% (active).

Take `Cn1cnc([N+](=O)[O-])c1S(=O)(=O)Oc1ccc(Cl)cc1`: the growth is 103%.

As for `O=C(N1CCC(CN=c2cc3n(-c4ccc(Cl)cc4)c4ccccc4nc-3cc2Nc2ccc(Cl)cc2)CC1)N1CC1`, the growth was -82.5% (active).

Turning to `CN1COc2ccc3ccccc3c2C1`, the growth is 98.1%.

For `CCCCCCCC1(C)NC(=O)NC1=O` (stereo not drawn), the growth is 121%.
